Source: PubChem BioAssay AID1159580 (chemical genetic matrix, 2015)
Where “and” joins values, the source holds several entries; their conditions need not be identical. Equal values may be shown once. About 2,000 (36%) of roughly 5,500 compounds were called active. Roughly 18% stayed inconclusive and do not appear here. Cut-off read from the data, not from the text of the source: active = normalized growth mostly below about 0.91 (no sharp cut-off); inconclusive = no clear call, values can overlap the other calls; inactive = mostly above about 0.92. This is one part of the list.

Test: chemical genetic growth profiling, strain panel (AID 1159580);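 note: tested at 20 µM; growth read once vehicle control cultures reached saturation at 30 °C; 1 = growth at the plate median or of vehicle wells; lower values mean less growth of the strain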
Conditions: S. cerevisiae deletion strains, growth OD

Measured: normalized growth

NC(=O)CC[C@@H](N)C(=O)O
inactive: locus YAL021C, strain ccr4, active compounds read low 1.02 | locus YAL026C, strain drs2, active compounds read low 1.05 | locus YAL030W, strain snc1, active compounds read low 1.04 | locus YBL061C, strain skt5, active compounds read low 1.03 | locus YBR009C, strain hhf1, active compounds read low 1.03 | locus YBR021W, strain FUR4, active compounds read low 1.04 | locus YBR023C, strain chs3, active compounds read low 1.03 | locus YBR171W, strain sec66, active compounds read low 1.05 | locus YBR229C, strain ROT2, active compounds read low 1.01 | locus YBR231C, strain swc5, active compounds read low 1.02 | locus YBR279W, strain paf1, active compounds read low 1.02 | locus YCL011C, strain gbp2, active compounds read low 1.02 | locus YCL016C, strain dcc1, active compounds read low 1.02 | locus YCL029C, strain bik1, active compounds read low 1.01 | locus YCL061C, strain MRC1, active compounds read low 1.02 | locus YCL069W, strain vba3, active compounds read low 1.02 | locus YCR088W, strain abp1, active compounds read low 1.03 | locus YDL005C, strain med2, active compounds read low 1.04 | locus YDL035C, strain GPR1, active compounds read low 1.06 | locus YDL040C, strain nat1, active compounds read low 1.02 | locus YDL074C, strain BRE1, active compounds read low 1.09 | locus YDL101C, strain DUN1, active compounds read low 1.02 | locus YDL185W, strain tfp1, active compounds read low 1.01 | locus YDL192W, strain arf1, active compounds read low 1.03 | locus YDR001C, strain nth1, active compounds read low 1.02 | locus YDR069C, strain doa4, active compounds read low 1.03 | locus YDR101C, strain arx1, active compounds read low 1.01 | locus YDR137W, strain rgp1, active compounds read low 1.06 | locus YDR159W, strain sac3, active compounds read low 1.08 | locus YDR162C, strain NBP2, active compounds read low 1.05 | locus YDR195W, strain ref2 1.01 | locus YDR297W, strain sur2, active compounds read low 1.02 | locus YDR318W, strain mcm21, active compounds read low 0.996 | locus YDR334W, strain swr1, active compounds read low 1.03 | locus YDR335W, strain msn5, active compounds read low 1.04 | locus YDR388W, active compounds read low 0.993 | locus YDR392W, strain spt3, active compounds read low 0.937 | locus YDR502C, strain sam2, active compounds read low 1.02 | locus YEL003W, strain gim4, active compounds read low 1.02 | locus YEL037C, strain rad23, active compounds read low 1.03 | locus YEL061C, strain CIN8 (second series), active compounds read low 1.02 | locus YEL061C, strain CIN8, active compounds read low 1.02 | locus YER015W, strain faa2, active compounds read low 1.03 | locus YER016W, strain bim1, active compounds read low 1.02 | locus YER110C, active compounds read low 0.996 | locus YER111C, strain swi4, active compounds read low 1.02 | locus YER155C, strain BEM2 (second series), active compounds read low 0.971 | locus YER155C, strain BEM2, active compounds read low 1.01 | locus YER167W, strain BCK2, active compounds read low 1.02 | locus YFR010W, strain ubp6, active compounds read low 1.05 | locus YGL078C, strain dbp3, active compounds read low 1.03 | locus YGL086W, strain mad1, active compounds read low 1.02 | locus YGL167C, strain pmr1, active compounds read low 1.04 | locus YGL173C, strain kem1, active compounds read low 1.04 | locus YGL227W, strain vid30, active compounds read low 1.02 | locus YGL240W, strain doc1, active compounds read low 1.02 | locus YGL248W, strain PDE1, active compounds read low 1.02 | locus YGL253W, strain hxk2, active compounds read low 1.06 | locus YGR078C, strain PAC10, active compounds read low 1.04 | locus YGR135W, strain pre9, active compounds read low 1.02 | locus YGR252W, strain gcn5, active compounds read low 1.14 | locus YHR013C, strain ard1, active compounds read low 1.07 | locus YHR027C, strain rpn1, active compounds read low 1.04 | locus YHR030C, strain SLT2, active compounds read low 1.02 and 1.05 | locus YHR079C, strain IRE1 (second series), active compounds read low 0.987 | locus YHR079C, strain IRE1, active compounds read low 1.03 | locus YHR094C, strain hxt1, active compounds read low 0.984 | locus YHR129C, strain ARP1, active compounds read low 1.03 | locus YHR142W, strain chs7, active compounds read low 1.05 | locus YHR200W, strain rpn10, active compounds read low 1 | locus YIL066C, strain RNR3, active compounds read low 1.05 | locus YIL073C, strain SPO22, active compounds read low 1.13 | locus YIL125W, strain kgd1, active compounds read low 1.02 | locus YIR030C, strain dcg1, active compounds read low 0.998 | locus YJL092W, strain hpr5, active compounds read low 1.03 | locus YJL095W, strain BCK1 (second series), active compounds read low 1.02 | locus YJL095W, strain BCK1, active compounds read low 1.05 and 1.04 | locus YJL115W, strain asf1, active compounds read low 1.02 | locus YJL129C, strain trk1, active compounds read low 1.07 | locus YJL134W, strain LCB3, active compounds read low 1.01 | locus YJL154C, strain vps35, active compounds read low 1.02 | locus YJL164C, strain tpk1, active compounds read low 1.03 | locus YJL166W, strain qcr8, active compounds read low 1.04 | locus YJL168C, strain set2, active compounds read low 0.989 | locus YJL187C, strain SWE1 (second series), active compounds read low 1.03 | locus YJL187C, strain SWE1, active compounds read low 1.06 | locus YJR043C, strain POL32, active compounds read low 1.04 | locus YJR066W, strain TOR1, active compounds read low 1 | locus YKL009W, strain mrt4, active compounds read low 1.08 | locus YKL068W, active compounds read low 1.02 | locus YKL085W, strain MDH1 (second series), active compounds read low 1.01 | locus YKL085W, strain MDH1, active compounds read low 1.01 | locus YKL160W, strain elf1, active compounds read low 1.02 | locus YKR001C, strain vps1, active compounds read low 1.05 | locus YKR026C, strain gcn3, active compounds read low 1.03 | locus YKR091W, strain srl3, active compounds read low 1.03 | locus YLL001W, strain dnm1, active compounds read low 1 | locus YLL026W, active compounds read low 1.03 | locus YLL041C, strain sdh2, active compounds read low 1.02 | locus YLR027C, strain aat2, active compounds read low 1.02 | locus YLR039C, strain RIC1, active compounds read low 1.11 | locus YLR058C, strain SHM2, active compounds read low 1.02 | locus YLR102C, strain apc9, active compounds read low 0.98 | locus YLR113W, strain HOG1, active compounds read low 1.02 | locus YLR221C, strain rsa3, active compounds read low 1.04 | locus YLR258W, strain gsy2, active compounds read low 1.02 | locus YLR262C, strain YPT6 (second series), active compounds read low 1.05 | locus YLR262C, strain YPT6, active compounds read low 1.1 | locus YLR268W, strain sec22, active compounds read low 1.05 | locus YLR320W, strain mms22, active compounds read low 1.04 | locus YLR330W, strain CHS5, active compounds read low 1.03 | locus YLR342W, strain FKS1 (second series), active compounds read low 1.07 | locus YLR342W, strain FKS1, active compounds read low 1.03 | locus YLR357W, strain rsc2, active compounds read low 1.05 | locus YLR370C, strain arc18, active compounds read low 1.03 | locus YLR371W, strain rom2, active compounds read low 0.993 | locus YLR384C, strain iki3, active compounds read low 1.02 | locus YLR418C, strain cdc73, active compounds read low 1.07 | locus YML016C, strain PPZ1, active compounds read low 1.01 | locus YML032C, strain rad52, active compounds read low 1.02 | locus YML120C, strain ndi1, active compounds read low 1.03 | locus YML124C, strain tub3, active compounds read low 1.01 | locus YMR058W, strain fet3, active compounds read low 1.04 | locus YMR078C, strain ctf18, active compounds read low 0.988 | locus YMR125W, strain sto1, active compounds read low 1.03 | locus YMR129W, active compounds read low 1.02 | locus YMR205C, strain PFK2, active compounds read low 1.04 | locus YMR223W, strain ubp8, active compounds read low 1.02 | locus YMR231W, strain pep5, active compounds read low 1.03 | locus YMR263W, strain SAP30, active compounds read low 1.02 | locus YMR307W, strain GAS1, active compounds read low 1.13 | locus YNL067W, strain RPL9B, active compounds read low 1.03 | locus YNL071W, strain lat1, active compounds read low 1.03 | locus YNL153C, strain GIM3, active compounds read low 1.02 | locus YNL183C, strain NPR1, active compounds read low 1.01 | locus YNL209W, strain ssb2, active compounds read low 1.02 | locus YNL233W, strain BNI4, active compounds read low 1.03 | locus YNL248C, strain rpa49, active compounds read low 1.05 | locus YNL250W, strain rad50, active compounds read low 1.03 | locus YNL271C, strain bni1, active compounds read low 1.02 | locus YNL298W, strain CLA4, active compounds read low 1.02 | locus YNL307C, strain MCK1, active compounds read low 0.995 | locus YNL322C, strain KRE1 (second series), active compounds read low 1.02 | locus YNL322C, strain KRE1, active compounds read low 1.02 | locus YNR049C, strain mso1, active compounds read low 1.04 | locus YNR052C, strain pop2, active compounds read low 1.03 | locus YOL012C, strain htz1 1.02 | locus YOL147C, strain pex11, active compounds read low 1 | locus YOR001W, strain rrp6, active compounds read low 1.04 | locus YOR061W, strain CKA2, active compounds read low 1.02 | locus YOR069W, strain VPS5, active compounds read low 1.01 | locus YOR070C, strain gyp1, active compounds read low 1.01 | locus YOR080W, strain dia2, active compounds read low 1.03 | locus YOR083W, strain WHI5, active compounds read low 1.01 | locus YOR106W, strain vam3, active compounds read low 1.06 | locus YOR136W, strain idh2, active compounds read low 1.02 | locus YOR144C, strain elg1, active compounds read low 1 | locus YOR184W, strain ser1, active compounds read low 1.05 | locus YOR231W, strain MKK1, active compounds read low 1.03 | locus YOR265W, strain rbl2, active compounds read low 1.02 | locus YOR270C, strain vph1, active compounds read low 1.1 | locus YOR290C, strain snf2, active compounds read low 1.03 | locus YOR316C, strain cot1, active compounds read low 0.987 | locus YPL051W, strain arl3, active compounds read low 1 | locus YPL078C, strain atp4, active compounds read low 1.01 | locus YPL106C, strain sse1, active compounds read low 1.01 | locus YPL240C, strain hsp82, active compounds read low 1.02 | locus YPL241C, strain CIN2, active compounds read low 1.01 | locus YPL256C, strain CLN2, active compounds read low 1.05 | locus YPR119W, strain clb2, active compounds read low 0.991 | locus YPR141C, strain kar3, active compounds read low 1.01 | locus YPR163C, strain tif3, active compounds read low 0.99 | locus YPR167C, strain met16, active compounds read low 1 | strain wtn01, active compounds read low 1.06
